Where “and” joins values, the source holds several entries; their conditions need not be identical. Equal values may be shown once. Results filed as inconclusive are left out. A call without a number means that no potency is given here. Some compounds were tested as several samples or in several runs, with calls that do not always agree. Calls of active or inactive are those of the source. Unless noted, the call rests on the fitted dose curve; in most records, active means well fitted curve in the direction sought with a large enough effect in the repeat runs; inconclusive means weak or mixed curves; inactive means no such curve, though single readings can be large; an effect the other way counts as inactive or inconclusive.
Legend:
[1] = target: Retinoic acid receptor RXR-alpha (Homo sapiens) (UniProt P19793); test: qHTS assay to identify small molecule agonists of the RXR signaling pathway (AID 1159527; calls by dose curve; further: nearly all actives have a fitted effect of over 35% in size; further: potency means the concentration at half of the fitted maximal effect)
Retinoic acid receptor RXR-alpha (Homo sapiens), sequence (P19793 whole entry, looked up): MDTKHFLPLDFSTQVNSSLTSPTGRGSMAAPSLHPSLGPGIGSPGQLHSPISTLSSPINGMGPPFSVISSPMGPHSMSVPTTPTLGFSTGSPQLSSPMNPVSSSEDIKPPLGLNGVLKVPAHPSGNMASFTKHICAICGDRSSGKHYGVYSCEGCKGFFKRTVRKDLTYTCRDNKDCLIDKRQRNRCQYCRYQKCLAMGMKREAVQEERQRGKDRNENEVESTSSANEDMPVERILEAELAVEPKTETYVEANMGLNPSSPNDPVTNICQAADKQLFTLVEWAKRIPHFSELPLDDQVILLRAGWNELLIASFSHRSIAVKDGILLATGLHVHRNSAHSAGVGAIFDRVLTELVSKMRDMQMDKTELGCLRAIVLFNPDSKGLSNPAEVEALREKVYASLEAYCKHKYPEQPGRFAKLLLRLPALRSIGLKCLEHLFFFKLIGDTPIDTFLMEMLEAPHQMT
Outline: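 GeneBLAzer RXR-alpha-UAS-bla HEK 293T cells in medium with 2% charcoal-stripped FBS, pre-incubated 5 hr at 37 C, then exposed to compounds 16 hr. Beta-lactamase reporter read by FRET substrate, 2 hr room temperature, 460/530 nm emission.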

[2] = qHTS assay to identify small molecule agonists of the RXR signaling pathway - cell viability counter screen (AID 1159529); further: series mostly up to about 77 µM; nearly all actives have a fitted effect of over 50% in size
Outline: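 RXR-alpha-UAS-bla HEK 293T cells in medium with 2% charcoal-stripped FBS were preincubated 5 hr, then exposed to compounds for 16 hr at 37 C. Viability was read as CellTiter-Glo luminescence after 30 min at room temperature.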

[3] = qHTS assay to identify small molecule antagonists of the retinoid acid receptor (RAR) signaling pathway - cell viability counter screen (AID 1159551); further: nearly all actives have a fitted effect of over 35% in size
Outline: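 C3RL4 RARE-luciferase cells, 1,000/well, incubated overnight, then dosed with compound plus 1 uM retinol (final). After 6 hr at 37 C, viability read by CellTiter-Glo ATP luminescence following 30 min at room temperature.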

[4] = qHTS assay to identify small molecule antagonists of the retinoic acid receptor (RAR) signaling pathway (AID 1159552; further: nearly all actives have a fitted effect of over 50% in size)
Outline: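 RARE-luc C3RL4 cells; cpds + 1 uM (final) retinol, 6 hr, 37 C/5% CO2; luciferase reagent, 30 min RT, luminescence readout. Inhibitors of retinol-driven signal scored.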

[5] = qHTS assay to identify small molecule agonists of the retinoic acid receptor (RAR) signaling pathway (AID 1159553); further: potency means the concentration at half of the fitted maximal effect
Outline: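 C3RL4 RARE-luciferase cells were seeded at 1,000/well and grown overnight at 37 C, then exposed to compounds for 6 hr at 37 C, 5% CO2. Luciferase reagent was added and luminescence was read after 30 min at room temperature.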

[6] = target: Luciferin 4-monooxygenase (Photinus pyralis) (UniProt P08659); test: qHTS assay to identify small molecule inhibitors of firefly luciferase (AID 1224835); further: nearly all actives have a fitted effect of over 25% in size; further: potency means the concentration at half of the fitted maximal effect
Luciferin 4-monooxygenase (Photinus pyralis), sequence (P08659 whole entry, looked up): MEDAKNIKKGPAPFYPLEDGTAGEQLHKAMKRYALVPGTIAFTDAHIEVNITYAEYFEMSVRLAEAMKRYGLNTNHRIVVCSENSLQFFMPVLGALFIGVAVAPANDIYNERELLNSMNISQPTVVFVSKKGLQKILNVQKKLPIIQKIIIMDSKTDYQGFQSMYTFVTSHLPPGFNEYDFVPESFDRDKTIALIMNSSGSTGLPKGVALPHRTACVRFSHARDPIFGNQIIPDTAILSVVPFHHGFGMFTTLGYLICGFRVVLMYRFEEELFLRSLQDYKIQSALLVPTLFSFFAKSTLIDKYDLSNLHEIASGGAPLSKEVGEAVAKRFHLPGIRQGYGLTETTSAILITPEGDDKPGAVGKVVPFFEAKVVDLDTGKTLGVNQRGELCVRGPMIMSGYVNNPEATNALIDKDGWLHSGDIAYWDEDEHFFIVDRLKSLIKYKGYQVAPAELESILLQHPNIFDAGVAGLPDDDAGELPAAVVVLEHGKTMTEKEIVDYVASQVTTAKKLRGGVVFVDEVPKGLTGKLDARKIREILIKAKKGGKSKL
Outline: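 Biochemical qHTS: compounds run as interplate titrations against purified firefly enzyme, with D-luciferin and ATP each at its KM concentration. Light output recorded by CCD imaging.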

[7] = qHTS assay to identify small molecule agonists of the constitutive androstane receptor (CAR) signaling pathway - cell viability counter screen (AID 1224836); further: series mostly up to about 92 µM; nearly all actives have a fitted effect of over 45% in size
Outline: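 HepG2 cells stably carrying hCAR and a CYP2B6-2.2kb reporter were plated 4 h, then given compounds at 15 concentrations plus PK11195 (final 0.75 uM). After 23 h at 37 C, viability was read by CellTiter-Fluor fluorescence.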

[8] = qHTS assay to identify small molecule antagonists of the constitutive androstane receptor (CAR) signaling pathway - cell viability counter screen (AID 1224837); further: series mostly up to about 92 µM; nearly all actives have a fitted effect of over 45% in size
Outline: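 HepG2 cells stably carrying hCAR and CYP2B6-2.2kb reporter, stimulated with 50 nM CITCO and compounds at 15 concentrations for 23 h at 37 C. Viability measured by CellTiter-Fluor fluorescence.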

[9] = target: Nuclear receptor subfamily 1 group I member 3 (Homo sapiens) (UniProt Q14994); test: qHTS assay to identify small molecule antagonists of the constitutive androstane receptor (CAR) signaling pathway (AID 1224838); further: nearly all actives have a fitted effect of over 40% in size
Nuclear receptor subfamily 1 group I member 3 (Homo sapiens), sequence (Q14994 whole entry, looked up): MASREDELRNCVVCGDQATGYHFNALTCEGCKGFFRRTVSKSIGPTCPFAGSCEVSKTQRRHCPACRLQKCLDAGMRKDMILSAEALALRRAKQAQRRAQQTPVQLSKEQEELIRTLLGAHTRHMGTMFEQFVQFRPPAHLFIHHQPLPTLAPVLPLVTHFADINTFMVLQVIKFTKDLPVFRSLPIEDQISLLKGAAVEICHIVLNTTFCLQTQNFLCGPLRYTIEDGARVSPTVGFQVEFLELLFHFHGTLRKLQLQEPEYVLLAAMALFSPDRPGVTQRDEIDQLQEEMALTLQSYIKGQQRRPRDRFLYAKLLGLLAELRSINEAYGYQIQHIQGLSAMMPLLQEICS
Outline: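 HepG2 cells stably carrying hCAR and a CYP2B6-2.2kb luciferase reporter, seeded 4 hrs before compound (15 concentrations). Stimulated with 50 nM CITCO for 24 hr at 37 C. ONE-Glo luminescence read after 30 min at room temperature.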

[10] = target: Nuclear receptor subfamily 1 group I member 3 (Homo sapiens) (UniProt Q14994); test: qHTS assay to identify small molecule agonists of the constitutive androstane receptor (CAR) signaling pathway (AID 1224839); further: nearly all actives have a fitted effect of over 15% in size; further: potency means the concentration at half of the fitted maximal effect
Outline: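 HepG2 cells stably expressing hCAR and a CYP2B6-2.2kb luciferase reporter were treated with compounds at 15 concentrations plus 0.75 uM PK11195 (final) for 24 h at 37 C; luminescence was read after ONE-Glo addition.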

[11] = qHTS assay to identify small molecule antagonists of the estrogen related receptor signaling pathway with the pleiotropic PPARgamma coactivator (PGC) from Tox21 10K library - cell viability counter screen (AID 1224840; active means well fitted cell-killing curve with a large enough effect in the repeat runs, not every such curve was filed as active; further: nearly all actives have a fitted effect of over 40% in size)
Outline: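 PGC/ERR cells (2,000/well) plated 6 h, then compound-treated for 17.5 h at 37 C. Viability measured by CellTiter-Fluor fluorescence after 30 min at 37 C, multiplexed with the pathway assay.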

[12] = target: Thyrotropin receptor (Homo sapiens) (UniProt P16473); test: qHTS assay to identify small molecule agonists of the thyroid stimulating hormone receptor (TSHR) signaling pathway (AID 1224843; calls by dose curve; further: nearly all actives have a fitted effect of over 45% in size)
Thyrotropin receptor (Homo sapiens), sequence (P16473 whole entry, looked up): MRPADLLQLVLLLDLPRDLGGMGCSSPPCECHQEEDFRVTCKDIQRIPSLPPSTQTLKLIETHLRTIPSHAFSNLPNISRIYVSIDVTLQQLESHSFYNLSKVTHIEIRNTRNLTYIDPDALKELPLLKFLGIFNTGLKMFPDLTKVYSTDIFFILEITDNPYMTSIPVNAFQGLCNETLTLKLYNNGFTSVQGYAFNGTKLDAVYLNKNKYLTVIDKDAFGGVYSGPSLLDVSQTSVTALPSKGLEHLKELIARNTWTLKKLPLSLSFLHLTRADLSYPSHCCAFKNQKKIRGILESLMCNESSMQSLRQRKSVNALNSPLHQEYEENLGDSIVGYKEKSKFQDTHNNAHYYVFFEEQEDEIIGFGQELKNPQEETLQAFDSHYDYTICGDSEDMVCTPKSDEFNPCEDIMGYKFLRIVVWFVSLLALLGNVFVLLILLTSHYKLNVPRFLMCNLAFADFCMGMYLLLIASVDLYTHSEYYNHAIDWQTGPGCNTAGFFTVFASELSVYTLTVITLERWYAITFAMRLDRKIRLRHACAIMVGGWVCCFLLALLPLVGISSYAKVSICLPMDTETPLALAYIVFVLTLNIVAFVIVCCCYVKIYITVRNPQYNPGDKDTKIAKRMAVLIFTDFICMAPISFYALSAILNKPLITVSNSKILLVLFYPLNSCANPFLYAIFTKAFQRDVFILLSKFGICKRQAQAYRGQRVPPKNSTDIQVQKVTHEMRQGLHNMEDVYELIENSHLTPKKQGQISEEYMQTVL
Outline: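 TSHR-HEK293 cells in agonist mode, 30 min room-temperature step, then cAMP measured by competitive HTRF (cAMP-d2 with anti-cAMP cryptate) after 1 h at room temperature. Tested at 15 concentrations in triplicate.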

[13] = qHTS assay to identify small molecule antagonists of the estrogen related receptor signaling pathway with the pleiotropic PPARgamma coactivator (PGC) from Tox21 10K library (AID 1224841; call rule not given here; further: series mostly up to about 92 µM; actives are mostly falling curves and most rising ones were filed inactive; nearly all actives have a fitted effect of over 50% in size)
Outline: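 PGC/ERR cell line, 2,000 cells/well, pre-incubated 6 hours at 37 C, then exposed to compounds for 18 hours at 37 C; luciferase read with One-Glo luminescence after 30 min at room temperature.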

[14] = qHTS assay to identify small molecule antagonists of the estrogen related receptor (ERR) signaling pathway from Tox21 library - cell viability counter screen (AID 1224834); further: nearly all actives have a fitted effect of over 30% in size; further: potency means the concentration at half of the fitted maximal effect
Outline: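 ERR reporter cells, 2,000 per well, rested 6 h, then exposed to compound in DMSO for 17.5 hours at 37 C. Viability read as fluorescence after 30 min with CellTiter-Fluor.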

| Structure (SMILES) | Potency [1] | outcome [2] | outcome [3] | Potency [4] | Potency [5] | Potency [6] | Potency [7] | Potency [8] | Potency [9] | Potency [10] | Potency [11] | Potency [12] | Potency [13] | Potency [14] |
| --- | --- | --- | --- | --- | --- | --- | --- | --- | --- | --- | --- | --- | --- | --- |
| CNC(=O)Oc1cccc2ccccc12 | inactive | inactive | inactive | inactive | inactive | inactive | inactive | inactive | inactive | 61.1 µM (active) and inactive | inactive | inactive |  |  |
| OC[C@@H](O)[C@H]1O[C@@H]2O[C@H](C(Cl)(Cl)Cl)O[C@@H]2[C@H]1O | inactive | inactive | inactive | inactive | inactive | inactive | inactive | inactive | inactive | inactive | inactive | inactive | inactive |  |
| CSc1nnc(C(C)(C)C)c(=O)n1N | inactive | inactive | inactive | inactive | inactive | inactive | inactive | inactive | inactive | inactive | inactive | inactive |  |  |
| C=CC(=O)OCCCCCC(C)C | inactive | inactive | inactive | inactive | inactive | inactive | inactive | inactive |  |  | inactive | inactive |  | inactive |
| Nc1ccc(N)cc1 | inactive | inactive | inactive | inactive | 34.4 µM (active) and 23.7 µM (active) | 40.1 µM (active) and 35.6 µM (active) |  |  | inactive | 21.8 µM (active) and 21.7 µM (active) and inactive | inactive | inactive |  | 30.8 µM (active) and 30.6 µM (active) and inactive |
| CN(C)C(=O)Cl | inactive | inactive | inactive | inactive | inactive | inactive | inactive | inactive | inactive | inactive | inactive | inactive | inactive |  |
| Cc1cc(O)ccc1Cl | inactive and 12.3 µM (active) | inactive | inactive | inactive | inactive | inactive | inactive | inactive |  |  | inactive | inactive | inactive | inactive |
| CNC(=O)O/N=C(\SC)C(=O)N(C)C | inactive | inactive | inactive | inactive | inactive | inactive | inactive | inactive | inactive | inactive | inactive | inactive | inactive |  |
| Nc1ncc([N+](=O)[O-])s1 | inactive | inactive | inactive | inactive | inactive | inactive | inactive | inactive |  |  | inactive | inactive | inactive |  |
| C=CC#N | inactive | inactive | inactive | inactive | inactive | inactive | inactive | inactive | inactive | inactive | inactive | inactive | inactive |  |
| OCCCCO | inactive | inactive | inactive | inactive | inactive |  | inactive | inactive | inactive | inactive | inactive | inactive | inactive | inactive |
| Cc1ccc(O)c(C)c1 | inactive | inactive | inactive | inactive | inactive | inactive | inactive | inactive |  |  | inactive | inactive | inactive | inactive |
| CNC(=O)O/N=C/C(C)(C)SC | inactive | inactive | inactive | inactive | inactive | inactive | inactive | inactive | inactive | inactive | inactive | inactive | inactive |  |
| CNc1cnn(-c2cccc(C(F)(F)F)c2)c(=O)c1Cl | inactive | inactive | inactive | inactive | 4.17 µM (active) and 5.45 µM (active) | 34.3 µM (active) and 39.9 µM (active) | inactive | inactive | inactive | 16.6 µM (active) and 24.3 µM (active) | inactive |  |  |  |
| [N-]=[N+]=CC(=O)OC[C@H](N)C(=O)O | inactive | inactive | inactive | inactive | inactive | inactive | inactive | inactive |  |  | inactive | inactive | inactive | inactive |
| N#Cc1ccccn1 | inactive | inactive | inactive | inactive | inactive | inactive | inactive | inactive | inactive | inactive | inactive | inactive |  |  |

— PubChem BioAssay (Tox21)
